This passage reports growth results from PubChem BioAssay (NCI).

The panel holds about 83,000 compounds, 20% with a hit somewhere; the sample as a whole holds those more often.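 Percent growth is the endpoint: 0 to 100 indicates growth inhibition (40 means 60% inhibition), 0 means no net growth, and negative values indicate cell death.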 A number with no mark means an inactive call. Calls of active or inactive are those of the source. The calls were made as follows: active = growth percent below 10; inactive = the rest.

The first experiment concerns SK-MEL-2 melanoma. As to the kind of experiment: NCI-60 one-dose screen, 48 h (100 = growth as untreated, 0 = no growth, -100 = all killed). The note with it: 10 µM unless noted.
Turning to `CC(C)(C)n1cc(-c2ccnc(NCCNS(=O)(=O)c3ccc(O)cc3)c2)c(-c2cccc(O)c2)n1`, the growth is 108%. Regarding `CC1(C)C(N)=Nc2cc(OCCCN3Cc4ccccc4C3)c(OCC3CC3)cc21`, the growth is 108%.

`CCOC(=O)C(=CNc1cnc(Nc2ccc(N3CCOCC3)cc2)nc1Oc1ccc(OC)cc1)C(=O)OCC`: the growth is 91.8%.

With `O=C(Nc1ccccc1O)c1ccc(CNC(=O)c2ccsc2Nc2ccnc(C(F)(F)F)c2)cc1`, the growth is -20.9% (active). Same read-out and setting: next, `CC(=O)ON1CCCC(P(=O)(OCCSC(=O)C(C)(C)C)OCCSC(=O)C(C)(C)C)C1=O` (centres undefined): 50.6%.

A further experiment relates to EKVX NSCLC. The description is as above. Particulars: 10 µM unless noted.
Turning to `C[n+]1ccc(CCc2c[nH]c3ccccc23)cc1`, the growth is 53.9%. As for `O=C(CI)NC(=O)NC(=O)NCc1ccccc1`, the growth was 93.6%. On the same count and under the same terms, the figure for `O=C1/C=C/[C@@H](O)[C@@H]2C[C@@H](O)C[C@H]2/C=C/CCC[C@@H](O)CCO1` is 82%; for `CC/C=C\C[C@H](O)C/C=C1/C(=O)C=C[C@@H]1C/C=C\CCCC(=O)O` it is 105%; for `CCCCNC(=O)c1cc([N+](=O)[O-])cc(C2CCCCC2)c1O` it is 33.6%.

With `CC(=C(c1ccc(OCCN2CCCCC2)cc1)c1ccc(OCCN2CCCCC2)cc1)c1ccc(Cl)cc1`, the growth was -86.4% (active). Same read-out and setting: next, `S=C(c1ccc2c(c1)OCO2)N1CCN(c2cccc(Cl)c2)CC1`: 50.9%; `COc1ccc(/C(C)=C(/c2ccc(OCCCN(C)C)cc2)c2ccc(OC(=O)c3ccccc3)cc2)cc1`: 74.5%. For the molecule `Cc1c(CC(=S)N2CCOCC2)nnn1-c1cccc(C(F)(F)F)c1`, the growth was 104%. On the same count and under the same terms, next, `COc1cccc(/C=C/C(=O)c2cc3c(N)c(C(=O)Nc4cccc5ccccc45)sc3nc2C)c1`: 39.9%.

With `COc1cc(OC)c2sc(-c3ccc(-n4cncc4-c4cc(OC)c(OC)c(OC)c4)cc3)nc2c1`, the growth is 58.7%. `COC(=O)C(Cc1ccccc1)NC(=O)c1ccc(NC(=O)c2[nH]c(C)c(Cl)c2Cl)c(OC(C)C)c1` (centres undefined): the growth was 101%. Still for that read-out and setting: next, `O=C(N/N=C\c1cccc([N+](=O)[O-])c1)N/N=C/c1cccc([N+](=O)[O-])c1`: 98%; `COc1ccccc1N(C(C)=O)C1=C(Cl)C(=O)c2ccccc2C1=O`: 10.1%. Still for that read-out and setting: next, `COc1cccc(CNc2c3ccccc3nc3ccccc23)c1`: 51.8%; `NC1(CO)COC(c2ccccc2)OC1` (centres undefined): 118%. On the same count and under the same terms, the figure for `CO[C@H](C(=O)[C@@H](O)[C@@H](C)O)[C@@H]1Cc2cc3cc(O[C@H]4C[C@@H](O[C@H]5C[C@@H](O)[C@H](O)C(C)O5)[C@H](O)C(C)(O)O4)cc(O)c3c(O)c2C(=O)[C@H]1O[C@H]1C[C@@H](O[C@H]2C[C@@H](O[C@H]3C[C@@H](OC)[C@H](O)C(C)O3)[C@@H](O)C(C)O2)[C@H](O)C(C)O1` (some centres undefined) is 34.7%; for `N#Cc1c(-c2ccccc2)nc(SCC(O)CN2CCOCC2)nc1N1CCOCC1` (centres undefined) it is 65.4%; for `COc1cc(-c2nc3cc(Cl)c(Cl)cc3[nH]2)ccc1OCC(=O)N=Nc1c(O)[nH]c2ccc(Cl)cc12` it is 45.7%.

As to `CNC(=O)c1ccccc1Nc1nc(Nc2cc(OC)c(OC)c(OC)c2)ncc1Br`, the growth was -10.4% (active). Regarding `C=C(C)[C@@H]1CC[C@]2(C(N)=O)CC[C@]3(C)[C@H](CC[C@@H]4[C@@]5(C)CC[C@H](OCCC#N)C(C)(C)[C@@H]5CC[C@]43C)[C@@H]12`, the growth was 90.4%. Still for that read-out and setting: next, `N#C/C(=C\C=C\c1ccc(-c2cc(Cl)ccc2Cl)o1)c1nc2ccccc2s1`: 80.2%; `COc1ccc(/C=C/C(c2cc(OC)c(OC)c(OC)c2)n2ccnc2)cc1O` (centres undefined): 81.2%. `Cc1ccc2nc(/C(C#N)=C(/CCCO)NC(Cc3ccccc3)C(=O)OCc3ccccc3)[nH]c(=O)c2c1` (centres undefined): the growth was 95.6%.

For the molecule `N#C/C(=C\c1ccc(-c2cccc(C(F)(F)F)c2)o1)c1ccccc1`, the growth was 67%. As to `O=C(NC1CC(F)C1)c1cc2cccnc2n1-c1ccc(Cl)c(Cl)c1` (centres undefined), the growth is 98.5%. In the case of `CCNC(=O)Oc1ccc(/C(=C(/CC)Cc2ccccc2)c2ccc(OCCN3CCCC3)cc2)cc1`, the growth was 88.3%. Same read-out and setting: the figure for `COc1cc(C2C(C(=O)OCc3ccccc3)=C(C)NC(C)=C2C(=O)OCc2ccccc2)cc(OC)c1OC` is 31.5%; for `CN(Cc1cc(Br)cc(Br)c1O)Cc1cc(Br)cc(Br)c1O` it is 54.8%.
